# From PubChem BioAssay AID720579 (National Center for Advancing Translational Sciences (NCATS), 2013)
# Values joined by “and” are separate entries in the source; they are usually repeats but may differ in a detail not shown here. Identical values can stand only once. Hit rate of the full screen: of about 310,000 compounds, about 1,900 (0.61%) were called active. About 8% were inconclusive and are not listed. Calls come from the whole dose curve; tested in A549 cells. Only a selection was taken, and actives are over-represented in it overall. The source holds several records for some structures; these can differ, active in one and inactive in another.
# Experiment: qHTS for Stage-Specific Inhibitors of Vaccinia Orthopoxvirus: mCherry Reporter Primary qHTS; note: nearly all actives have a fitted effect of over 35% in size
# Details: Vaccinia virus mCherry reporter infection, fluorescence; series mostly up to 36.5 µM; activity change, negative = inhibition: at the top concentration
# % is set by controls: 0 for no effect and ±100 for the full control effect; potency is the fitted concentration of half-maximal effect.
Compound,"activity change, negative = inhibition",outcome,Potency
Cc1cccc(N2CCN(c3ccc(NC(=O)/C=C\C(=O)O)cc3)CC2)c1,-0.733% (inactive),,
CC(=O)Nc1cccc(Nc2nc(-c3cccs3)nc3ccccc23)c1,,,7.08 µM (active)
CCN(CC)c1ccc(/C=C/c2c(C)cnc3ccc(C)cc23)cc1,-7.34% (inactive),,
COc1ccc(C(C(=O)Nc2c(C)cccc2C)N2CCN(c3ccc(C)cc3)CC2)cc1 (centres undefined),-24.2% (inactive),,
C=CCC[C@H](Cc1ccc(F)cc1)C(=O)OC[C@@H](NC(=O)[C@@H](CC=C)CC(=O)N[C@H](CO)Cc1ccccc1)C(C)(C)C,,,12.6 µM (active)
Cc1ccc(NC(=O)Cn2sc3ccccc3c2=O)cc1,,inactive,
CN(C)c1ccc(/C=N\Nc2ccc([N+](=O)[O-])cc2[N+](=O)[O-])cc1Cl,-14.1% (inactive),,
CCCCOc1ccc(C(=O)NO)cc1,-10.8% (inactive),,
COc1ccc(-c2coc3c(C(=O)NC(C)C)cccc23)c(C)c1,,inactive,
CCOc1ccc(/C=N\NC(=O)c2c(C)nc3cc(C)ccn23)cc1,-22.5% (inactive),,
CCc1cc2c(N3CCN(c4nnc(CC)s4)CC3)ncnc2s1,,,12.6 µM (active)
O=C1C(Sc2cccc(F)c2)=C[C@@]2(O)CC[C@@H](O)[C@]1(Sc1cccc(F)c1)[C@H]2O,-11.8% (inactive),,
CC(NC(=O)CSc1nc2c(cc1C#N)CN(C)CC2)c1ccccc1 (centres undefined),,,10 µM (active)
COc1ccc(C(=O)N2CCCCC2c2cc(C(=O)Nc3ccccc3)no2)cc1 (centres undefined),,inactive,
CCC(CC)C(C(=O)NC1CCCC1)N1CCN(c2cc(C)nc3ccccc23)CC1 (centres undefined),19.7% (inactive),,
COC(=O)c1ccccc1N=NNc1ccc([N+](=O)[O-])cc1,-7.96% (inactive),,
O=C(COc1cc(Cl)c(Cl)cc1Cl)NCCc1ccccn1,-7.58% (inactive),,
COc1ccc(-c2nnc(SC(C)C#N)o2)cc1 (centres undefined),,,11.2 µM (active)
COc1ccc2[nH]c3c(C)c4cc[n+](C)cc4c(C)c3c2c1,,,11.2 µM (active)
O=C(CNC(=O)c1cccnc1)N/N=C/c1cccnc1,,inactive,
Cc1nn(-c2ccccc2)c(C)c1NC(=O)COC(=O)Cc1ccccc1,-14.2% (inactive),,
CN(C(=O)CN1CCN(c2cc(-c3ccc(OCc4ccccc4)cc3)ncn2)CC1)c1ccccc1,,,7.94 µM (active)
O=C(c1ccccc1)N1CCN(c2cc(-c3ccccc3)nc3cc(-c4cccc(Cl)c4)nn23)CC1,-23.1% (inactive),,
CC(=O)N1CCc2c(sc(NC(=O)CCS(=O)(=O)c3ccc(C)cc3)c2C(N)=O)C1,,inactive,
CCOc1ccc(OCc2ccc(C(=O)N(C)c3ccccc3)o2)cc1,-11.1% (inactive),,
Nc1nc(SCc2ccc([N+](=O)[O-])cc2)c2ncn(C3OC(CO)C(O)C3O)c2n1 (centres undefined),-29.7% (inactive),,

Compound,"activity change, negative = inhibition",outcome,Potency
CC1(C)OC(=O)C2=C(C[C@@H](C3CCCCC3)O[C@@H]2c2ccc(Cl)cc2)O1,4.01% (inactive),,
Cc1cc2ccccn2c1C(=O)c1cccc(F)c1,,inactive,
COc1ccc(CNC(=O)C[C@H]2C[C@H](C(=O)N3CCOCC3)[C@@]3(CCC4CCCC4)c4[nH]c5ccc(Cl)cc5c4CCN3C2=O)cc1OC,-27.5% (inactive),,
O=C(N/N=C/c1ccc2c(c1)OCO2)c1ccc(Cn2cc([N+](=O)[O-])cn2)o1,-29.5% (inactive),,
COc1cc(OC)c(OC)cc1/C=C1\C=Cc2ccccc21,-21.7% (inactive),,
CC(C)=CCc1c(O)c(CC=C(C)C)c2occ(-c3ccc(O)cc3)c(=O)c2c1O,-20.4% (inactive),,
CC(C)Sc1nc(N)nc2c1ncn2C1OC(CO)C(O)C1O (centres undefined),-9.34% (inactive),,
OC(c1ccccc1)c1nc(-c2cnc3ccccc3c2)cs1 (centres undefined),,inactive,
Brc1cccc[n+]1Cc1cccc(C[n+]2ccccc2Br)c1,31.5% (inactive),,
CCc1ccc(C(=O)NNC(=O)C2CCN(c3ncnc4sc(C)c(C)c34)CC2)cc1,-18.3% (inactive),,
CC(C)C[C@H]1CNC(=S)N1C[C@H]1CCCN1C[C@H](Cc1ccc(O)cc1)N1C[C@H](Cc2ccc(O)cc2)N(CC2CCCCC2)C1=S,-18.3% (inactive),,
Cc1ccccc1-c1ccc(Nc2ccc(C(=O)N3CCOCC3)cc2)nn1,-14.9% (inactive),,
COc1cccc(-c2cc3nc(NCc4ccccc4OC)n(C)c(=O)c3s2)c1,-20.6% (inactive),,
CC1(C)OC(=O)C2=C(C[C@@H](C3CC3)O[C@H]2CCc2cccc(Cl)c2)O1,-11% (inactive),,
CCCc1ccc(-c2c(C)sc(NC(=O)c3ccnn3C)c2C#N)cc1,,,11.2 µM (active)
O=C(c1ccc(C(F)(F)F)cc1)N1CCC(=O)N([C@H](COCc2ccccc2)Cc2ccccc2)CC1,3.14% (inactive),,
c1ccc2c(c1)[I+]c1ccccc1-2,,,inactive and 12.6 µM (active)
Cc1ccc(S(=O)(=O)N2C[C@H]3n4c(=O)ccc(=O)n4C[C@H](OC(=O)NC4CCCC4)[C@@]3(O)C2)cc1,-13.2% (inactive),,
Cc1ccc(-c2nnc(SCc3ccccc3C)o2)cc1,2.67% (inactive),,
COc1ccc(S(=O)(=O)NCCc2c[nH]c3ccccc23)cc1OC,,inactive,
Cc1nn(-c2ccccc2)c(C)c1NC(=O)COc1ccc(Cl)cc1Cl,-12.6% (inactive),,
CN1CCN(c2ccc(NC(=O)c3ccccc3)cc2)CC1,-13.3% (inactive),,
Cc1cccc(CNC(=O)c2sc(=O)n(Cc3ccccc3C)c2C)c1,2.08% (inactive),,
CN(CC(=O)O)C(=O)c1ccccc1,-12.1% (inactive),,
O=[N+]([O-])c1ccc(F)cc1Oc1nc(-c2cccnc2)nc2ccccc12,,,3.55 µM (active)
Cc1ccc(SCc2c(C(=O)N/N=C/c3cccnc3)nnn2-c2nonc2N)cc1,-10.8% [at 7.34 µM] (inactive),,

Compound,"activity change, negative = inhibition",outcome,Potency
COc1ccc(NC(=O)c2cnc(NS(=O)(=O)c3ccccc3)nc2)cc1,,inactive,
CC1(C(=O)Nc2ccc3c(c2)OCCO3)CCN1C(=O)Cc1cc(F)ccc1F (centres undefined),,inactive,
CCOC(=O)C1CCCN(C(=O)c2cc(-c3cccs3)oc2C)CC1 (centres undefined),49% (inactive),,
CN(C)C(=O)CCc1ccc2c3c([nH]c2c1)[C@]1(CCC2CCCC2)[C@@H](C(=O)N2CCOCC2)C[C@H](CC(=O)NCc2ccco2)C(=O)N1CC3,2.15% (inactive),,
CC(C)C1CCN(C(=O)C2CCC(=O)N(C3CCCCCC3)C2)CC1 (centres undefined),-22.2% (inactive),,
COc1ccc(CS(=O)/C(Cl)=C(/Cl)C(=O)Nc2ccc(OC)nc2)cc1 (centres undefined),,,3.98 µM (active)
COC(=O)c1ccc2nc(-c3ccccc3)c(Cc3ccc(OC)cc3C)n2c1,-4.32% (inactive),,
CC(C)n1ncc2c(C(=O)N3CCN(Cc4cccs4)CC3)cc(C3CC3)nc21,,inactive,
CCC(C)C(=O)O[C@@H]1C[C@@]2(C)C(c3ccoc3)OC(=O)CC23OC2(C)O[C@@]14[C@@]1(C)C(CC(=O)OC)C5(C)CC1(O)C(O)(C5OC(=O)C1(C)OC1C)C(OC(C)=O)[C@@]34O2 (some centres undefined),,inactive,
CC(C)OC(=O)c1ccc(NCc2cc(O)ccc2O)cc1Cl,,,4.47 µM (active)
O=C(C1CC(=O)N(C2CCCCC2)C1)N1CCN(c2ccccc2)CC1 (centres undefined),-0.781% (inactive),,
COc1cccc(NC(=O)Nc2ccc(F)cc2)c1,-29.6% (inactive),,
COc1ccc(Cc2nnc(N/N=C/c3ccccc3O)[nH]c2=O)cc1OC,,,1.26 µM (active)
CCN(CC)S(=O)(=O)c1ccc(N2CCCC2)c(NC(=O)c2ccc([N+](=O)[O-])o2)c1,,,14.1 µM (active)
CC(C)C[C@@H](COCc1ccc(Cl)cc1)N1CCN(C(=O)c2ccc(Cl)cc2Cl)CCC1=O,,inactive,
C(=Nc1ccc(/C=C/c2ccnc3ccccc23)cc1)c1cc2c3c(c1)CCCN3CCC2,12% (inactive),,
CN1OC[C@@H]2CN(C(=O)c3ccc(-c4ccccc4)cc3)[C@H](c3ccc(-c4cccc(F)c4)cc3)C[C@@H]21,,inactive,
COC(=O)[C@]12CCCCC=C1N(Cc1ccco1)C(=O)[C@H](CC(=O)NCC1CCCCC1)C2,,inactive,
COc1ccc(NS(=O)(=O)c2ccc(N3CCOCC3)c(NC(=O)c3ccccc3Br)c2)cc1,-12.5% (inactive),,
COc1ccccc1/C=N\Nc1cc(C)nc(-n2nc(C)cc2C)n1,,,5.62 µM (active)
CC(C)C1N=C2c3ccccc3N=C(SCC(=O)c3ccc(O)c(O)c3)N2C1=O (centres undefined),,,11.2 µM (active)
CCCc1ccc(C(O)c2ncc(-c3cccc(OC)c3)[nH]2)cc1 (centres undefined),3.12% (inactive),,
O=C(Nc1ccc(Cl)cn1)c1ccccc1-c1ccccc1,-7.03% (inactive),,
CC(=O)c1cccc(-c2cnc3c(NC=O)cc(-c4ccc(N(C)C)cc4)cn23)c1,-17.7% (inactive),,
CCN(CC)C(=O)C(C)N1c2cccc3cccc(c23)S1(=O)=O (centres undefined),,inactive,
CN(C)S(=O)(=O)c1cccc(NC(=O)COC(=O)/C=C/c2cccs2)c1,,inactive,

Compound,"activity change, negative = inhibition",outcome,Potency
Nc1ccc(/C=C/c2ccnc3ccccc23)c([N+](=O)[O-])c1,24.2% (inactive),,
O=C(COC(=O)COc1cc(Cl)c(Cl)cc1Cl)NC1CC1,-2.27% (inactive),,
COc1ccc2sc(-c3ccc(N(C)C)cc3)c(-c3ccc4cc[nH]c4c3)c2c1,,inactive,
O=C(CSc1nnc(CNC(=O)c2ccc(F)cc2)o1)Nc1ccc2c(c1)OCO2,-8.65% (inactive),,
CSc1nc(Nc2ccc(F)cc2)cc(-c2ccccc2)n1,-19% (inactive),,
CC(C)Nc1ncnc2c1ncn2[C@H]1CN(Cc2ccncc2)C[C@@H](CO)O1,37.1% (inactive),,
CCOC(=O)c1ccn(S(=O)(=O)c2ccc(C)cc2)c1-c1ccccc1,6.9% (inactive),,
CC(=O)/C(=N\Nc1ccc(Cl)cc1Cl)Sc1cccc2cccnc12,,,3.55 µM (active)
COc1ccc(NC(=O)c2nc(-n3nc(C)cc3C)ccc2Cl)cc1Cl,,inactive,
CN(C)S(=O)(=O)c1cccc(NC(=O)Cc2ccsc2)c1,,,12.6 µM (active)
Clc1ccc2nc(-c3ccccc3)nc(C(Cl)Cl)c2c1,-15.5% (inactive),,
COc1ccccc1Oc1nc(-c2cccnc2)nc2ccccc12,,inactive,
CC(C)Nc1nc(NCCOc2ccccc2Cl)c2sccc2n1,-28.6% (inactive),,
O=[N+]([O-])c1ccc(/C=C/c2ccc3cccnc3c2)cc1,36.9% (inactive),,
NC(=O)Nc1ccc(/C=C/c2ccnc3ccccc23)cc1,21.3% (inactive),,
COc1ccccc1CNc1nc(Nc2ccccc2Cl)c2sccc2n1,,inactive,
COc1c(C)c2c(c(O)c1C/C=C(\C)CCC(=O)O)C(=O)OC2,,,5.62 µM (active) and 4.47 µM (active)
CC(C)c1cc(C(=O)NC2CCCCCC2)c2ccccc2n1,-3.55% (inactive),,
CCc1nc2ccc(C(=O)Nc3cc(-c4ccccc4)ccc3OC)cn2c1N(CC)CC(=O)N(C)C,-14.5% (inactive),,
CC(=O)c1cccc(-c2cnc3c(NC=O)cc(-c4cccc(C(=O)N(C)C)c4)cn23)c1,-29.9% (inactive),,
CCC(c1nc2ccccc2[nH]1)n1c(=O)c(-c2cccs2)nc2ccccc21 (centres undefined),-2.3% (inactive),,
CCOC(=O)c1ccccc1C(=O)N1CCOCCOCCOCC1,-10.9% (inactive),,
CCCC[C@@H]1CN=C(N)N1CCc1cc(C(F)(F)F)cc(C(F)(F)F)c1,,,11.2 µM (active)
CC(C)(C)CC(C)(C)NCC(O)COCCOc1ccc(Br)cc1 (centres undefined),,,12.6 µM (active)
O=C(Cc1c(F)cccc1Cl)Nc1ncc([N+](=O)[O-])s1,-7.45% (inactive),,
O=C(c1ccc(CS(=O)Cc2ccccc2Cl)o1)N1CCN(c2ccccc2)CC1 (centres undefined),-6.54% (inactive),,
